Shown are actives, neighbours in structure and some others; about 4% of the full set was active somewhere.
tim10-1 inh: growth inhibitors of tim10-1 mutant yeast, primary screen, luminescence, uHTS | S. cerevisiae tim10-1 ts strain growth, BacTiter-Glo, 24 h | inhibition, % at 20 µM | 330,000 tested, 2.2% active | AID 463190, 2010;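 active = inhibition of at least 40%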;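 also: mutant grown at 25 °C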
NALP1 inh: NALP1 inflammasome inhibitors in reconstituted yeast, colorimetric, S. cerevisiae, triplicate retest | S. cerevisiae NALP1/ASC/caspase-1 growth, X-gal OD620, 72 h | inhibition, % at 10 µM | 280,000 tested, 0.61% active; in the data active = inhibition mostly above about 24%, no sharp cut-off; inactive = mostly below about 32%
tim23-1 inh: growth inhibitors of tim23-1 mutant yeast, primary screen, luminescence, uHTS. S. cerevisiae tim23-1 growth, BacTiter-Glo luminescence, 24 h. 330,000 tested, 1.3% active. inhibition, % at 20 µM;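 active = growth inhibition of the mutant yeast at or above 50%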;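 also: temperature-sensitive mutant grown at 25 °C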
NLRP3 yeast inh: NALP3 inflammasome inhibitors in reconstituted yeast, primary screen, luminescence, uHTS. Yeast reconstituted NLRP3/ASC/caspase-1, beta-gal luminescence, 24 h. inhibition, % at 10 µM. 330,000 tested, 0.39% active. AID 2825, 2010;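 active = inhibition of 50% or more; inactive = inhibition below 50%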
TIM10 inh: growth inhibitors of isogenic TIM10 control yeast, primary screen, counter-screen for tim10-1 yeast inhibitor project, luminescence, uHTS | S. cerevisiae TIM10 strain growth, BacTiter-Glo luminescence, 24 h | inhibition, % at 10 µM | 330,000 tested, 1.4% active;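 active = inhibition of 40% or more at the single tested concentration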;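 also: wild-type TIM10 isogenic control strain grown at permissive 25 °C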
tim10-1 confirm: growth inhibitors of tim10-1 mutant yeast, confirmation, single concentration, luminescence, S. cerevisiae | shares compounds with tim10-1 inh | S. cerevisiae tim10-1 ts strain growth, BacTiter-Glo, 24 h | inhibition, % at 20 µM | 7,400 tested, 56% active;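 active = inhibition of yeast growth at or above a set limit in either of two repeat tests at 20 µM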;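 also: tim10-1 mutant grown at permissive 25 °C to find synthetic lethal compounds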
Large screens that a line does not name were inactive (follow-up assays come after a bar, where shown).

CC(C)c1cc(NCC2CCCO2)n2c(nc3ccccc32)c1C#N (centres undefined)	tim10-1 inh 48 | tim10-1 confirm 34
O=C(Nc1ccc2c(c1)OCO2)N1CCN(Cc2ccco2)CC1	none
CCC(C)(C)c1ccc(OCCCC[n+]2ccccc2)c(C(C)(C)CC)c1	tim10-1 inh 46.2 | tim10-1 confirm 37.2
O=S(=O)(c1ccc2c(c1)OCCO2)N1CCC(n2cnc3cc(F)ccc32)CC1	none
COc1cc(C(=O)Nc2ccc(Cl)c(C(F)(F)F)c2)cc(OC)c1OC	tim10-1 inh 43 | tim10-1 confirm 53
Fc1ccc(NC(=S)Nc2ccccc2N2CCOCC2)cc1Cl	tim10-1 inh 44 | tim10-1 confirm 39
S=c1nc(-c2ccc(Br)cc2)oc2c1CCCC2	none
COc1ccc(C2(O)CC3CCC(C2)N3c2cc(C)nc(-c3ccccc3)n2)cc1 (centres undefined)	tim10-1 inh 42.4 | tim10-1 confirm 31.6
COc1ccccc1CN(Cc1nc2ccccc2c(=O)[nH]1)C(=O)Nc1ccccc1C	none
COC(C(=O)Nc1ccnn1C1CCN(Cc2ccccn2)CC1)c1ccccc1 (centres undefined)	none
O=c1c2ccccc2nc(SCc2cn3ccsc3n2)n1-c1ccc(F)cc1	tim10-1 inh 43.2 | tim10-1 confirm inactive
O=C(CCNS(=O)(=O)c1cccc2nsnc12)Nc1ccc2c(c1)OCCO2	none
Cc1ccc2oc(=O)c3cc(C(=O)NCCCN4CCCCCC4)sc3c2c1	none
COc1cccc(OC)c1C(=O)OCC(=O)N(c1ccccc1)C1CCCCC1	none (no result: NALP1 inh)
CC(=O)N1CCN(c2nc(CC(C)C)c3c(c2C#N)CCC3)CC1	tim10-1 inh 49.5 | tim10-1 confirm inactive
CCC1CN(C(=O)N2CCC(C(=O)NCCc3ccc(OC)cc3OC)CC2)c2ccccc2O1 (centres undefined)	none
CCC(=O)N1CCc2cc(S(=O)(=O)N3CCN(c4ccccc4)CC3)ccc21	none
CC(=O)N1CCN(S(=O)(=O)c2cccc(C(=O)Nc3cc(C(F)(F)F)ccc3N3CCOCC3)c2)CC1	none
CCCC(=O)NC(c1ccco1)c1cc(Cl)c2cccnc2c1O (centres undefined)	tim10-1 inh 50 | tim10-1 confirm inactive
O=C(Nc1cc2c(cc1Br)OCCO2)c1cccs1	none
CC(/C=N/Nc1ncc(C)c(=O)[nH]1)=C\c1ccccc1	tim10-1 inh 41 | tim10-1 confirm inactive
CCNC(=O)CSc1nnc(-c2cccc(S(=O)(=O)N3CCOCC3)c2)o1	none (no result: NALP1 inh)
CN(C)c1nc(-c2ccccn2)nnc1-c1ccccc1	tim10-1 inh 40 | tim10-1 confirm inactive
COc1ccc(OCC(=O)NCCCCCCNC(=O)COc2ccc(OC)cc2)cc1	none
CCCCOC(=O)n1c(SCC(=O)N(C)C)nc2ccccc21	tim10-1 inh 41 | tim10-1 confirm inactive
COc1ccc(CC(=O)N[C@@H]2c3cc(OC)c(OC)cc3C[C@H]2O)cc1	none (no result: NALP1 inh, NLRP3 yeast inh)
N/C(=N\OC(=O)COc1ccc2ccccc2c1Br)c1ccccn1	tim10-1 inh 43.2 | tim10-1 confirm 54.9
O=C(c1ccccc1Br)N(Cc1ccccc1)c1ccccc1	none
N#CC(C#N)=Cc1cc2ccccc2nc1N1CCOCC1	tim10-1 inh 44.5 | tim10-1 confirm inactive
Cc1ccc2oc(-c3cc(NC(=O)c4ncn[nH]4)ccc3O)nc2c1	none
CCCCN(C)S(=O)(=O)c1cc(Br)cc2c1N(C(=O)C1CC1)CC2	tim10-1 inh 42 | tim10-1 confirm 32
COc1ccc(OC)c(/C=C/c2ccc3cccc(O)c3n2)c1	none
COc1ccccc1-c1nnc(Sc2nc([N+](=O)[O-])nn2C)o1	tim10-1 inh 48.0 | tim10-1 confirm 41.7
CN(C)CCCN(C(=O)c1ccc(Br)s1)c1nc2cc3c(cc2s1)OCO3	none
CC(C)c1cccc(C(C)C)c1NC(=O)CNCc1ccccc1F	tim10-1 inh 47 | tim10-1 confirm inactive
CCCNC(=O)c1sc2c(c1C(=O)Nc1ccccn1)CCCC2	tim10-1 inh 47.3 | tim10-1 confirm inactive
COc1cc2c(cc1OC)CN(CCC(=O)c1ccc(Br)cc1)CC2	tim10-1 inh 50 | tim10-1 confirm 33
O=C(c1cc(COc2ccc(F)c(F)c2)on1)N1CCN(C2CCCCC2)C(=O)C1	tim10-1 inh 40 | tim10-1 confirm inactive
Nc1cc2c(cc1C(=O)c1ccc(Cl)cc1)OCCO2	tim10-1 inh 41 | tim10-1 confirm 33
Cc1c(/C=C/C(=O)c2ccccc2O)cnn1C	tim10-1 inh 50 | tim10-1 confirm 39
CC(C)(C)n1nnnc1C(c1cccs1)N1CCCc2ccccc21 (centres undefined)	tim10-1 inh 42.6 | tim10-1 confirm 38.5
Nc1c(-c2ccc(Cl)cc2)cnn1-c1cccc(C(F)(F)F)c1	none
CCOC(=O)c1c(C2COc3ccccc3O2)csc1N (centres undefined)	tim10-1 inh 45 | tim10-1 confirm inactive
COc1ccc(/C(N)=N/OC(=O)CC2CCCCC2)cc1OC	tim10-1 inh 50.8 | tim10-1 confirm 60.8
COc1ccc(CCNC(=O)C/C(C)=N/NC(=O)c2cnccn2)cc1	none
CCCCCc1ccc(C(=O)CCC(=O)OCC(=O)N(CC)c2c(N)n(Cc3ccccc3)c(=O)[nH]c2=O)cc1	none (no result: NALP1 inh)
CC(C)COc1ccc(CNC(=S)Nc2ccccc2)cc1Cl	none
Cc1noc(C)c1COc1ccc(C(=O)N2CCN(S(=O)(=O)c3cccc(F)c3)CC2)cc1	none (no result: NALP1 inh)
Cc1nn(Cc2c(Cl)cccc2Cl)c(C)c1NC(=O)c1sc2ccccc2c1Cl	none
Cc1ccc(NCc2nnc(SCC(=O)c3ccccc3)o2)c(C)c1	tim10-1 inh 42.1 | tim10-1 confirm inactive
CC1CCN(S(=O)(=O)c2ccc3c(c2)NC(=O)CS3)CC1	tim10-1 inh 42 | tim10-1 confirm inactive
COc1ccccc1-c1nn2c(C3COc4ccccc4O3)nnc2s1 (centres undefined)	tim10-1 inh 46.0 | tim10-1 confirm 48.2
Cn1c(Cl)c(/C=N/OC(=O)c2ccccc2Cl)c2ccccc21	none
CC(=O)c1cccc(NC(=O)CNC(=O)c2sc3ccccc3c2Cl)c1	none (no result: NALP1 inh)
Cn1ncc2c(Nc3cccc(Cl)c3)nc(Nc3cccc(Cl)c3)nc21	tim10-1 inh 54 | tim10-1 confirm 45
O=[N+]([O-])c1cc(/C=N/O)ccc1Oc1ccccc1Cl	tim10-1 inh 55 | tim10-1 confirm 42
CCN1C(=O)C(O)(CC(=O)/C=C/C=C/c2ccccc2)c2ccccc21 (centres undefined)	none
COc1cc(OC)c(NC(=S)NCc2ccc(F)cc2)cc1Cl	none
